Activity change, negative = inhibition, Potency and activity, negative = inhibition data for nine compounds are collected here from PubChem BioAssay (NCATS).

Molecules are shown by their SMILES. Unmarked numbers belong to inactive results. Inconclusive results are not listed. Calls of active or inactive are those of the source. Unless noted, the call rests on the fitted dose curve; in most records, active means well fitted curve in either direction with a large enough effect (not every such curve was filed as active); inconclusive means small, poorly fitted or top-dose-only effect, or another doubt; inactive means flat fitted curve, though single readings scatter.

The nature of assay [1]: AP1 Signaling Pathway (AID 357).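 Further: ME-180 reporter cells stimulated with EGF at its EC50 level; on the % scale 0 is the no-effect control and ±100 the full control effect.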 The following applies: ME-180 AP-1-bla reporter, EGF-induced, beta-lactamase ratio, 5 h; at 7.69 µM (top of the series) unless noted. The method, boiled down:
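Beta-lactamase reporter under AP-1 response element, ME-180 background. Stimulus: EC50 EGF. Compound exposure 5 h, 37 °C. Detection: CCF4, 2.5 h RT, 460/530 nm. Values: AC50 from titration.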

The target of assay [2] is Cytochrome P450 1A2 (Homo sapiens) (UniProt P05177). In words: p450-cyp1a2 (AID 410; calls by dose curve; further: potency means the concentration at half of the fitted maximal effect;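 on Activity change, negative = inhibition: -100% = full effect of reference inhibitor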). The essentials:
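20nM CYP1A2, 100uM Luciferin-ME (=Km), 100mM KPO4; cpd 10 min RT; +NADPH regen, 60 min RT; stop/detect 20 min; luminescence. Normalized to furafylline 57 uM = full inhibition.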

Assay [3] is described as follows: Stat Signaling Pathway (AID 446).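 Further: ME-180 cervical cancer cells given 40 pM IL-6 alongside compound; SIE-controlled beta-lactamase reporter measured as 460/530 nm FRET emission ratio; on the % scale 0 is the no-effect control and ±100 the full control effect.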 The following applies: ME-180 (cervical carcinoma) SIE beta-lactamase reporter, IL-6 stimulated, 5 h; at 7.69 µM (top of the series) unless noted. The essentials: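 FRET read-out (405 nm excitation, 460/530 nm emission) of a beta-lactamase reporter under a STAT-inducible element in ME-180 cervical carcinoma cells. Cells with compound receive 40 pM IL-6 for 5 h. Values are normalised to AC90 stimulation and AC90 JAK-inhibitor controls.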

Assay [4] has as its target Glucocorticoid receptor (Homo sapiens) (UniProt P04150). Put plainly: GR-GFP Redistribution (AID 450;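 active means compounds whose dose series gives a full or clear partial fitted curve of increased nuclear translocation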; further: potency means the concentration at half of the fitted maximal effect). The following applies: U2OS GR-GFP nuclear translocation, laser cytometry, 2 h.
Assay [5] addresses Mitogen-activated protein kinase 10 (Mus musculus) (UniProt Q61831). Put plainly: JNK3 AlphaScreen Assay (AID 530).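 Further: kinase came from lysate of stimulated human HepG2 cells; signal reports phosphorylation of biotinylated GST-cJun 1-79 at Ser73 with 10 µM ATP; on the % scale 0 is the no-effect control and ±100 the full control effect.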 The essentials:
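HepG2 lysate (IL-1b/TNFa pre-activated) + biotin-GST-cJun 1-79 + anti-pSer73 cJun; cpd titration, 15 min RT; ATP 10 uM start; Tris pH 7.6, MgCl2, DTT, vanadate; beads in EDTA buffer; AlphaScreen.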

In assay [6] the target is 3',5'-cyclic-AMP phosphodiesterase 4B (Homo sapiens) (UniProt Q07343). Put plainly: qHTS Assay for Inhibitors of PDE-IV (AID 607; active means well fitted activation curve with a large enough effect in the main read-out, with a control signal flat, not every such curve was filed as active; further: % of control where 0% means no effect). The method, boiled down:
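Cell-based read-out of cAMP via a modified cyclic nucleotide-gated channel and membrane potential dye (535/590 nm) in HEK293 cells expressing PDE4 endogenously. Compounds tested up to 22.9 uM final; 100 uM RO 20-1724 reference.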

In assay [7] the target is Glucocorticoid receptor (Homo sapiens) (UniProt P04150). In words: GR-EFC Redistribution (AID 451; calls by dose curve; further: potency means the concentration at half of the fitted maximal effect). The following applies: CHO-K1 GR-EFC translocation, beta-gal luminescence, 2 h. The method, boiled down:
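CHO-K1 cells expressing nuclear EA and GR-ED fragments of b-gal; compounds titrated up to 46 uM final, 2 h at 37 C. GR nuclear translocation read as complemented b-gal luminescence after 1 h RT detection.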

Assay [8] can be described thus: NFAT Signaling Pathway (AID 444).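 Further: carbachol stimulus at about its EC50 of 1 µM final; on the % scale 0 is the no-effect control and ±100 the full control effect.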 The following applies: Jurkat NFAT-bla M1, carbachol, beta-lactamase ratio, 5 h; at 7.69 µM (top of the series) unless noted. The method, boiled down:
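Jurkat cells with NFAT-driven β-lactamase reporter and co-expressed M1 receptor, stimulated with carbachol (final 1 uM, ~EC50), compound titration, 5 h at 37 °C. CCF4 loaded 1 h at RT; 460/530 nm ratio gave %activity and AC50.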

Cytochrome P450 1A2 (Homo sapiens), sequence (P05177 whole entry, looked up): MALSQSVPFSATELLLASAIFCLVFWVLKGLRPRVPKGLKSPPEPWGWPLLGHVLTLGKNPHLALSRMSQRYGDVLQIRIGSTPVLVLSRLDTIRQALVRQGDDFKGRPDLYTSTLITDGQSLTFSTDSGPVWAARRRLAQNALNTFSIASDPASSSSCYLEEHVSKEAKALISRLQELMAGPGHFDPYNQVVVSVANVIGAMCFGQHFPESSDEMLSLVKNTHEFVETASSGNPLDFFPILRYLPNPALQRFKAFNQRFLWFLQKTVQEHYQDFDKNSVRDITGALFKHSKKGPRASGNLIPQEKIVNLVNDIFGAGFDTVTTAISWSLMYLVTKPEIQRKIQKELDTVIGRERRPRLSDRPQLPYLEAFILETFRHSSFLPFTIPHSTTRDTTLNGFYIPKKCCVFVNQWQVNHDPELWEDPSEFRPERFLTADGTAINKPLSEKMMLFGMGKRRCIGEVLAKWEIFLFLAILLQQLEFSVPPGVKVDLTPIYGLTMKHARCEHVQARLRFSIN
3',5'-cyclic-AMP phosphodiesterase 4B (Homo sapiens), sequence (Q07343 whole entry, looked up): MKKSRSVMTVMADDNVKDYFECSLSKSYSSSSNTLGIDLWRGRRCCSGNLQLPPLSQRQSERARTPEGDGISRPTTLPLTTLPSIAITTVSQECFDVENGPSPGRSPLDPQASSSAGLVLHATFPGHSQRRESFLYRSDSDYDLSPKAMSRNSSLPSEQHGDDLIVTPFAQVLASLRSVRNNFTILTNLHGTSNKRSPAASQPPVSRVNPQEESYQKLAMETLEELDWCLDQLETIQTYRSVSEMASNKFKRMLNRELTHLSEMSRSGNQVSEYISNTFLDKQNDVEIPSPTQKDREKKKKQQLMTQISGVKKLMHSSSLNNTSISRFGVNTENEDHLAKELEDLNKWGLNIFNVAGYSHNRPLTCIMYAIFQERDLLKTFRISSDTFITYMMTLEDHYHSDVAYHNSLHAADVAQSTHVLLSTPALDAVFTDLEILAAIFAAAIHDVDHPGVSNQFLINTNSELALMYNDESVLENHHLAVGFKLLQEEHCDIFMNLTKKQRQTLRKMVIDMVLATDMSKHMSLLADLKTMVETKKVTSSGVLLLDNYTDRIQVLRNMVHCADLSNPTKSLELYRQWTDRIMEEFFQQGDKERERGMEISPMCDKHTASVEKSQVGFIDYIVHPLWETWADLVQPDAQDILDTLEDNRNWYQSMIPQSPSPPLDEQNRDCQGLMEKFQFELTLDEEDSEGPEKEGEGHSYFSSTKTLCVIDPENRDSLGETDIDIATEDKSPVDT
Glucocorticoid receptor (Homo sapiens), sequence (P04150 whole entry, looked up, the tested form may be a part): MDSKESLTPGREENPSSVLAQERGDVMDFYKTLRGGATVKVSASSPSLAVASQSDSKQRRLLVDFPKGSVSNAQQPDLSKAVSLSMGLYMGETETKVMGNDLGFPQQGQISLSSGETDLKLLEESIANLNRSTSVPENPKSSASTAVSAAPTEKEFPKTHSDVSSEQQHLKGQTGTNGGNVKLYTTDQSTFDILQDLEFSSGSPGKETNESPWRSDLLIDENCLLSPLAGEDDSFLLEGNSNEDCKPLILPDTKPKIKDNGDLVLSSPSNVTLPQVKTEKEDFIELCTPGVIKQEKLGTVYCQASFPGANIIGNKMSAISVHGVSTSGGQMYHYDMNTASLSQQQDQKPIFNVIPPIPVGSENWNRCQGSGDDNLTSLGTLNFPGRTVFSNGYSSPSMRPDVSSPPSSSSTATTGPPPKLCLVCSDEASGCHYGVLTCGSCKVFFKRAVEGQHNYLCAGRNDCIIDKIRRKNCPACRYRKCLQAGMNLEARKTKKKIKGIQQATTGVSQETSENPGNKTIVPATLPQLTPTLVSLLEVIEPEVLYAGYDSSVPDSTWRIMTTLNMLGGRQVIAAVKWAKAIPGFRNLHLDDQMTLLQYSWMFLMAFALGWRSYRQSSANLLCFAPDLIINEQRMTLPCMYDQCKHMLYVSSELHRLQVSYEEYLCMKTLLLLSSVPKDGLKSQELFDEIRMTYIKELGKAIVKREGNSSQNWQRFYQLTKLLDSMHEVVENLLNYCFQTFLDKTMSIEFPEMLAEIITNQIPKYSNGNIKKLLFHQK

Turning to `NS(=O)(=O)c1ccc(N=Nc2nc3[nH]cnc(=S)c3[nH]2)cc1`, in assay [1], the activity change, negative = inhibition is 2.31%. Moreover, the Potency in assay [2] is 6.31 µM (active); in assay [4], greater than 46 µM. For the same compound, the activity, negative = inhibition in assay [3] is 14.2%. Besides, the Potency result in assay [5] and in assay [6] was “inactive” throughout.
On to `C[C@@H](COc1ccc(/C=C\c2ccccc2)cc1)[N+](C)(C)C`, for which the activity change, negative = inhibition in assay [1] is -11.9% [at 38 µM]. Also, the Potency result in assay [2], in assay [5] and in assay [6] was “inactive” in each case. Further, the activity, negative = inhibition in assay [3] is -2.8% [at 38 µM]. For the same compound, the Potency in assay [4] and in assay [7] was greater than 46 µM in each case.
Consider `COc1cccc(Nc2ncc3ncc(=O)n(C4CC4)c3n2)c1`, for which the Potency is 0.631 µM (active) in assay [2], greater than 9.22 µM in assay [4] and greater than 46 µM in assay [7]. Besides, in assay [8], the activity change, negative = inhibition was -22.2%. Further, the activity, negative = inhibition in assay [3] was -24.1%. The Potency entry in assay [5] and in assay [6] was “inactive” each time.
In the case of `C[C@@H](CN1CCC(Cc2ccccc2)CC1)[C@H](O)c1ccc(O)cc1`, in assay [1], the activity change, negative = inhibition was 7.29% [at 38 µM]. Also, the Potency in assay [2] was 12.6 µM (active); in assay [4], greater than 46 µM; in assay [7], greater than 46 µM. The activity, negative = inhibition in assay [3] is -25.3% [at 38 µM]. Moreover, the Potency entry in assay [5] and in assay [6] was “inactive” each time.
Regarding `CN1CCN(c2ncc3nc(-c4cccs4)c(=O)n(C[C@H]4CCCO4)c3n2)CC1`, in assay [1], the activity change, negative = inhibition was 19.1%. In addition, the Potency in assay [2] is 12.6 µM (active); in assay [4] it was greater than 9.22 µM; in assay [7] it was greater than 46 µM. Also, the Potency entry in assay [5] is “inactive”.
As to `COC(=O)[C@](C)(N)Cc1ccc(O)cc1`, the activity change, negative = inhibition in assay [1] is 9.7% [at 38 µM]. Further, the Potency entry in assay [2], in assay [5] and in assay [6] was “inactive” in each case. For the same compound, in assay [3], the activity, negative = inhibition is -6.8% [at 38 µM]. Further, the Potency in assay [4] and in assay [7] was greater than 46 µM in each case.
In the case of `O=C(O)Cc1[nH]cnc1C(=O)O`, the activity change, negative = inhibition in assay [1] was -11%; in assay [8] it was 7.88%. The activity, negative = inhibition in assay [3] is -3.92%. The Potency was greater than 46 µM in assay [4] and greater than 9.22 µM in assay [7].
For `O[C@H](CN1CCN(c2cccc(Cl)c2)CC1)C(c1ccccc1)c1ccccc1`, in assay [1], the activity change, negative = inhibition was -10.5% [at 38 µM]. The Potency is 12.6 µM (active) in assay [2], greater than 46 µM in assay [4] and greater than 46 µM in assay [7]. Besides, the activity, negative = inhibition in assay [3] was 24.9% [at 38 µM]. In addition, in assay [5], the Potency result is “inactive”.
`Oc1c([C@H](Nc2ccccn2)c2ccccc2)ccc2cccnc12`: the activity change, negative = inhibition in assay [1] was -3.08%; in assay [2], -21.9% [at 2.29 µM]. The activity, negative = inhibition in assay [3] is 15.1%. The Potency in assay [4] was greater than 46 µM; in assay [7] it was greater than 9.22 µM. Moreover, the Potency entry in assay [5] and in assay [6] was “inactive” in each case.
